According to PubChem BioAssay (NCI):
The panel holds about 83,000 compounds, 20% with a hit somewhere; the sample as a whole holds those more often.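 96-well plates, one dose, 48 hours. Percent growth reported; active if below 10.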 Active and inactive are the calls of the source.

How the values were obtained:
Assay in all cases: NCI-60 one-dose screen, 48 h (100 = growth as untreated, 0 = no growth, -100 = all killed)
Settings in all cases: 10 µM unless noted
[1] = test system: SR leukemia
[2] = test system: RPMI-8226 leukemia
[3] = test system: OVCAR-8 ovarian
[4] = test system: OVCAR-5 ovarian
[5] = test system: OVCAR-4 ovarian
[6] = test system: SK-OV-3 ovarian
[7] = test system: IGROV1 ovarian
[8] = test system: HS 578T breast
[9] = test system: NCI/ADR-RES ovarian
[10] = test system: OVCAR-3 ovarian

Measured: growth

CN(C)c1ccc2cc(-c3ccccc3F)c(N)nc2c1
inactive: [2] 25.2% | [3] 22.6% | [4] 68.7% | [5] 32.8% | [6] 28.9% | [7] 40.9% | [8] 28.9%
active: [1] 6.09% | [9] 1.98%

COc1cc(NC(=O)c2cc(O)c(CC=C(C)C)c(O)c2)cc2c1O[C@]1(C)CC[C@@H](O)C(C)(C)[C@H]1C2
inactive: [1] 14.1% | [3] 54% | [4] 61.8% | [5] 51.5% | [6] 21.5% | [7] 52.5% | [10] 31.6% | [8] 13.1% | [9] 96.4%
active: [2] -29.3%

NC(=S)c1csc(CCNC(=O)c2ccccc2)n1
inactive: [1] 107% | [2] 102% | [3] 106% | [4] 117% | [5] 91.2% | [6] 101% | [7] 112% | [10] 113% | [8] 102% | [9] 110%

COC(=O)[C@]12CC[C@@H](C)[C@H](C)[C@@H]1C1=CC[C@@H]3[C@@]4(C)C(C=O)=C[C@@](C)(CO)C4=CC[C@@]3(C)[C@]1(C)CC2
inactive: [1] 15.5% | [2] 12.8% | [3] 32.2% | [4] 62.9% | [5] 31.7% | [6] 76.3% | [7] 45.4% | [10] 24.3% | [8] 47.5% | [9] 31.9%

Cc1c(C)c2c(c(C)c1NC(=O)/C=C\C(=O)O)CCC(C)(CCCC(C)CCCC(C)CCCC(C)C)O2 (stereo not drawn)
active: [1] 9.98%
inactive: [2] 30.6% | [3] 35.9% | [4] 87.6% | [5] 39.4% | [6] 54.6% | [7] 56.8% | [10] 43.2% | [8] 57.4% | [9] 43.1%

O=C1N(c2ccccc2)C(=S)N[C@]12[C@H](c1ccccc1)C1CCCN1[C@]21C(=O)NC2C=CC(Cl)=C[C@H]21 (stereo partly drawn)
inactive: [1] 96% | [2] 73.7% | [3] 78.3% | [4] 117% | [5] 102% | [6] 88% | [7] 95.1% | [10] 106% | [8] 83.6% | [9] 102%

NC(N)=N/N=C/CO
inactive: [1] 92% | [2] 103% | [3] 103% | [4] 104% | [5] 96% | [6] 102% | [7] 108% | [10] 107% | [8] 112% | [9] 95.5%

O=C1CSC(c2ccccc2)N1c1ccccc1 (stereo not drawn)
inactive: [1] 88% | [2] 100% | [3] 102% | [4] 103% | [5] 104% | [6] 100% | [7] 112% | [10] 112% | [8] 86.8% | [9] 100%

COc1cc2c(cc1OC)-c1ccc3cc4c(cc3c1N(CCCN(C)C)C2)OCO4
inactive: [1] 15.3% | [2] 17.1% | [3] 27.5% | [4] 60% | [5] 52.4% | [6] 55.3% | [7] 21.7% | [10] 48% | [8] 45.5% | [9] 65.4%

Cc1cc(=O)[nH]c(N/N=C/c2cc(Br)ccc2O)n1
inactive: [1] 28.4% | [2] 31.2% | [3] 16.7% | [4] 39.1% | [6] 19.1% | [8] 69% | [9] 10.2%
active: [5] 7.34% | [7] -0.435% | [10] 6.58%

COc1ccc(OC)c(Nc2nc3nonc3nc2Nc2cc(OC)ccc2OC)c1
inactive: [1] 79.2% | [2] 36.1% | [3] 47.8% | [4] 92.3% | [6] 46.1% | [7] 95.3% | [10] 26% | [8] 44.6% | [9] 44.8%
active: [5] -27.6%

CCCCn1c(=O)[nH]c(N)c(C(c2ccc(F)cc2)c2c(N)[nH]c(=O)n(CCCC)c2=O)c1=O
inactive: [1] 42% | [2] 50% | [3] 66.5% | [4] 94.4% | [5] 64.6% | [6] 80.6% | [7] 78.8% | [10] 54% | [8] 81.1% | [9] 96.7%

C/C(=N\NC(N)=S)c1nc2ccc(Cl)cc2[nH]1
inactive: [1] 30.5% | [2] 57.6% | [3] 39.1% | [4] 69.8% | [5] 32.3% | [6] 47.1% | [7] 58.9% | [10] 50.1% | [9] 31.1%

COc1cc(C(=O)Nc2cc(O)c(CC=C(C)C)c(O)c2)cc2c1O[C@]1(C)CC[C@@H](O)C(C)(C)[C@H]1C2
inactive: [1] 14.2% | [3] 31.3% | [4] 53% | [5] 58.6% | [6] 16.5% | [7] 61.1% | [10] 27.7% | [8] 10.3% | [9] 81.3%
active: [2] -24.3%

CCCCCOC(=O)c1cccc(NC(=O)CN(CC)CC)c1
inactive: [1] 78.3% | [2] 96.7% | [3] 103% | [4] 107% | [5] 119% | [6] 94.9% | [7] 107% | [10] 113% | [8] 111% | [9] 105%

Cc1cnc(Nc2ccc(N3CCN(C)CC3)cc2)nc1Nc1ccc(Cl)c(NS(=O)(=O)C(C)(C)C)c1
inactive: [3] 21.7% | [4] 19.9% | [5] 27.9% | [9] 21%
active: [1] -3.93% | [2] 5.58% | [6] -6.97% | [7] 6.84% | [10] 9.51% | [8] -6.51%

CSc1nc(N)c(CNC(C)c2ccccc2)c(=O)n1C (stereo not drawn)
inactive: [1] 103% | [2] 109% | [3] 97.9% | [4] 91.7% | [5] 104% | [6] 97.5% | [7] 101% | [10] 110% | [8] 99.6% | [9] 100%

C[C@@H]1C(=O)N(C[C@H](Cc2ccccc2)NC(=O)OCc2ccccc2)[C@]1(Cc1ccccc1)C(=O)OC(C)(C)C
inactive: [1] 64.4% | [2] 41.3% | [3] 66.9% | [4] 91.5% | [5] 52.4% | [6] 70.2% | [7] 69.7% | [10] 70.3% | [8] 79.4% | [9] 63%

CSc1nc2sc3cc(Cl)ccc3n2c(=N)c1C#N
inactive: [1] 56.8% | [2] 83.5% | [3] 56.9% | [4] 107% | [5] 45.4% | [6] 72.4% | [7] 96.7% | [10] 101% | [8] 24.8% | [9] 58.4%

C=CCN1C(=O)[C@]2(SC1=S)[C@H](c1cccc(Cl)c1)CN(C)[C@]21C(=O)NC2C=CC(Cl)=C[C@H]21 (stereo partly drawn)
active: [1] -22.6% | [2] -5.81%
inactive: [3] 56% | [4] 80.5% | [5] 49.4% | [6] 58% | [7] 48.3% | [10] 38.4% | [8] 56% | [9] 38.7%

COc1ccc(/C(C)=C(\c2ccc(Cl)cc2)c2ccc(OCCN3CCCCCC3)cc2)cc1F
active: [1] -12.6% | [2] -9.96%
inactive: [3] 63.7% | [4] 58.9% | [5] 36% | [6] 71.5% | [7] 56.8% | [10] 54.9% | [8] 44.1% | [9] 65.7%

COc1c(C)cnc(CSc2nc(-c3ccc(C)cc3)cn2-c2ccc(Cl)cc2)c1C
inactive: [1] 74.8% | [2] 89.9% | [3] 98.5% | [4] 97.5% | [5] 90.2% | [6] 91% | [7] 93.4% | [10] 93.5% | [8] 105% | [9] 95.5%

CCN(CC)c1ccc(Nc2ccc(CC(=O)c3ccccc3)cc2)cc1
inactive: [1] 55.3% | [2] 49.9% | [3] 84.8% | [4] 98.3% | [5] 87.8% | [6] 97.8% | [7] 88.4% | [10] 84.3% | [8] 81.1% | [9] 73.6%

Nc1c(-c2nc3ccccc3c(=O)[nH]2)nnn1-c1ccc(Cl)cc1
inactive: [1] 56.2% | [2] 90.6% | [3] 56.1% | [4] 97.8% | [6] 68.5% | [7] 83% | [10] 89.2% | [8] 51.1% | [9] 56.4%
active: [5] -4.08%

Clc1ccc(-c2cn(-c3ccccc3)c(-c3ccccc3)n2)cc1
active: [1] -19.6% | [2] -54.6%
inactive: [3] 90.7% | [4] 90% | [5] 88.1% | [6] 102% | [7] 48% | [10] 80% | [8] 102% | [9] 93.4%

Clc1ccc2[nH]c3c(NCCCN4CCOCC4)ncnc3c2c1
active: [1] -24.2%
inactive: [2] 52.6% | [3] 66.5% | [4] 90.8% | [5] 77.5% | [6] 81.5% | [7] 63.1% | [10] 85.3% | [8] 102% | [9] 65.9%

Cc1ccc(NSc2ccccc2[N+](=O)[O-])cc1
inactive: [2] 19.9% | [3] 33.1% | [4] 49.7% | [5] 73.2% | [6] 28.3% | [7] 38% | [8] 32.2% | [9] 14%
active: [1] 9.72% | [10] 7.41%
